# According to PubChem BioAssay (NCATS):
# Inconclusive results are not listed. Entries that show only a call come without a potency. Calls of active or inactive are those of the source. The call rests on the fitted dose curve; in most records, active means well fitted curve in the direction sought with a large enough effect; inconclusive means small, poorly fitted or top-dose-only effect, or another doubt; inactive means no such curve, though single readings can be large; an effect the other way counts as inactive or inconclusive.
# What was measured:
# [1] = Quantitative High-Throughput drug screen in 47 multiple myeloma cell lines against the NCATS MIPE library collection: Karpas25_ECACC cell viability assay (AID 1918968; further: nearly all actives have a fitted effect of over 35% in size; further: potency means the concentration at half of the fitted maximal effect)
# How it was run: (§1)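 We plated 500 myeloma cells per well, pinned in MIPE 4.0 compounds, and incubated for 48 hours at 37C. ATP was then quantified with CellTiter-Glo, with DMSO and media-only wells defining 100% and 0%.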
# [2] = Quantitative High-Throughput drug screen in 47 multiple myeloma cell lines against the NCATS MIPE library collection: KMS27_JCRB cell viability assay (AID 1918970); further: nearly all actives have a fitted effect of over 30% in size; further: potency means the concentration at half of the fitted maximal effect
# How it was run: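 KMS27_JCRB myeloma cells, 500 per well, exposed 48 h at 37 C, 5% CO2 to MIPE 4.0 compounds. Viability from ATP by CellTiter-Glo luminescence, normalized to DMSO (100%) and medium-only (0%) wells.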
# [3] = Quantitative High-Throughput drug screen in 47 multiple myeloma cell lines against the NCATS MIPE library collection: KMS12PE_JCRB cell viability assay (AID 1918972); further: nearly all actives have a fitted effect of over 30% in size; further: potency means the concentration at half of the fitted maximal effect
# How it was run: as §1
# [4] = Quantitative High-Throughput drug screen in 47 multiple myeloma cell lines against the NCATS MIPE library collection: MMM1_PLB cell viability assay (AID 1918976); further: nearly all actives have a fitted effect of over 35% in size; further: potency means the concentration at half of the fitted maximal effect
# How it was run: (§2)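 Plated at 500 cells per well, myeloma lines received MIPE 4.0 compounds by pin tool. Following 48 h culture at 37 °C, CellTiter-Glo luminescence gave viability relative to DMSO and media-only controls.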
# [5] = Quantitative High-Throughput drug screen in 47 multiple myeloma cell lines against the NCATS MIPE library collection: MOLP8_DSMZ cell viability assay (AID 1918977); further: nearly all actives have a fitted effect of over 45% in size; further: potency means the concentration at half of the fitted maximal effect
# How it was run: as §2
# [6] = Quantitative High-Throughput drug screen in 47 multiple myeloma cell lines against the NCATS MIPE library collection: MM1S_ATCC cell viability assay (AID 1918980); further: nearly all actives have a fitted effect of over 45% in size; further: potency means the concentration at half of the fitted maximal effect
# How it was run: as §2
# [7] = Quantitative High-Throughput drug screen in 47 multiple myeloma cell lines against the NCATS MIPE library collection: MM1R_ATCC cell viability assay (AID 1918981); further: nearly all actives have a fitted effect of over 35% in size; further: potency means the concentration at half of the fitted maximal effect
# How it was run: as §2
# [8] = Quantitative High-Throughput drug screen in 47 multiple myeloma cell lines against the NCATS MIPE library collection: LP1_DSMZ cell viability assay (AID 1918982); further: nearly all actives have a fitted effect of over 35% in size; further: potency means the concentration at half of the fitted maximal effect
# How it was run: as §2
# [9] = Quantitative High-Throughput drug screen in 47 multiple myeloma cell lines against the NCATS MIPE library collection: KMS28PE_JCRB cell viability assay (AID 1918983); further: nearly all actives have a fitted effect of over 35% in size; further: potency means the concentration at half of the fitted maximal effect
# How it was run: as §2
# [10] = Quantitative High-Throughput drug screen in 47 multiple myeloma cell lines against the NCATS MIPE library collection: OCIMY5_PLB cell viability assay (AID 1918988); further: nearly all actives have a fitted effect of over 65% in size; further: potency means the concentration at half of the fitted maximal effect
# How it was run: as §2
# [11] = Quantitative High-Throughput drug screen in 47 multiple myeloma cell lines against the NCATS MIPE library collection: KMS12BM_JCRB cell viability assay (AID 1918971); further: nearly all actives have a fitted effect of over 35% in size
# How it was run: (§3)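 Myeloma cell lines, 500 cells per well, exposed to MIPE 4.0 library compounds for 48 h at 37C, 5% CO2. Viability from ATP by CellTiter-Glo luminescence; normalised to DMSO (100%) and media-only (0%) wells.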
# [12] = Quantitative High-Throughput drug screen in 47 multiple myeloma cell lines against the NCATS MIPE library collection: NCIH929_DSMZ cell viability assay (AID 1918978); further: nearly all actives have a fitted effect of over 35% in size; further: potency means the concentration at half of the fitted maximal effect
# How it was run: as §2
# [13] = Quantitative High-Throughput drug screen in 47 multiple myeloma cell lines against the NCATS MIPE library collection: OCIMY1_PLB cell viability assay (AID 1918979); further: nearly all actives have a fitted effect of over 35% in size; further: potency means the concentration at half of the fitted maximal effect
# How it was run: as §2
# [14] = Quantitative High-Throughput drug screen in 47 multiple myeloma cell lines against the NCATS MIPE library collection: KMS34_JCRB cell viability assay (AID 1918985); further: nearly all actives have a fitted effect of over 40% in size; further: potency means the concentration at half of the fitted maximal effect
# How it was run: as §2
# [15] = Quantitative High-Throughput drug screen in 47 multiple myeloma cell lines against the NCATS MIPE library collection: KMS26_JCRB cell viability assay (AID 1918975); further: nearly all actives have a fitted effect of over 45% in size; further: potency means the concentration at half of the fitted maximal effect
# How it was run: as §3
# [16] = Quantitative High-Throughput drug screen in 47 multiple myeloma cell lines against the NCATS MIPE library collection: KMS21BM_JCRB cell viability assay (AID 1918974); details: ATP luminescence, 48 h; viability: at 45.8 µM (top of the series); further: potency means the concentration at half of the fitted maximal effect
# How it was run: as §1
# [17] = Quantitative High-Throughput drug screen in 47 multiple myeloma cell lines against the NCATS MIPE library collection: L363_DSMZ cell viability assay (AID 1918984); further: nearly all actives have a fitted effect of over 40% in size; further: potency means the concentration at half of the fitted maximal effect
# How it was run: as §2
SMILES,Potency [1],Potency [2],Potency [3],Potency [4],Potency [5],Potency [6],Potency [7],Potency [8],Potency [9],Potency [10],Potency [11],Potency [12],Potency [13],Potency [14],Potency [15],Potency [16],Potency [17]
COc1cc2ncnc(Nc3cccc(Cl)c3)c2cc1OC,20.9 µM (active),29.6 µM (active),20.9 µM (active),11.8 µM (active),20.9 µM (active),0.0743 µM (active),20.9 µM (active),inactive,26.4 µM (active),0.264 µM (active),,,,,,,
Cc1onc(-c2ccccc2Cl)c1C(=O)N[C@@H]1C(=O)N2[C@@H]1SC(C)(C)[C@@H]2C(=O)O,inactive,inactive,inactive,inactive,,14.8 µM (active),inactive,inactive,inactive,inactive,inactive,inactive,inactive,inactive,,,
O=P(O)(O)C(O)(Cc1cccnc1)P(=O)(O)O,,inactive,inactive,,,inactive,,inactive,inactive,inactive,,inactive,inactive,,,,
CN1CCCC(n2nc(Cc3ccc(Cl)cc3)c3ccccc3c2=O)CC1 (centres undefined),1.32 µM (active),,,8.33 µM (active),,0.662 µM (active),2.35 µM (active),,13.2 µM (active),1.18 µM (active),,0.935 µM (active),,10.5 µM (active),3.72 µM (active),,
COCCCOc1cc(C[C@@H](C[C@H](N)[C@@H](O)C[C@H](C(=O)NCC(C)(C)C(N)=O)C(C)C)C(C)C)ccc1OC,1.87 µM (active),,inactive,,,0.0743 µM (active),inactive,,inactive,inactive,,inactive,,inactive,inactive,,
COc1ncnc(NS(=O)(=O)c2ccc(N)cc2)c1OC,,inactive,inactive,,inactive,23.5 µM (active),inactive,inactive,inactive,,inactive,inactive,inactive,inactive,,,
Cc1cccc(N(C)C(=S)Oc2ccc3ccccc3c2)c1,,,,,,,inactive,,inactive,,,inactive,inactive,inactive,,,
CC(C)Cn1cnc2c(N)nc3ccccc3c21,inactive,,,16.6 µM (active),,4.69 µM (active),,inactive,23.5 µM (active),16.6 µM (active),,,inactive,,,,
CC(=O)[C@H]1CC[C@H]2[C@@H]3CCC4=CC(=O)CC[C@]4(C)[C@H]3CC[C@]12C,,,,,,3.72 µM (active),,,inactive,,,inactive,,inactive,,,
CCN(C)C(=O)Oc1cccc([C@H](C)N(C)C)c1,inactive,,inactive,,inactive,inactive,,,inactive,inactive,,inactive,inactive,inactive,,,
CCOC(=O)c1ccc(OC(=O)CCCCCN=C(N)N)cc1,inactive,,inactive,,inactive,,inactive,inactive,inactive,,inactive,inactive,inactive,inactive,,,
COC(=O)Nc1nc2ccc(Sc3ccccc3)cc2[nH]1,,,0.833 µM (active),18.7 µM (active),13.2 µM (active),2.09 µM (active),4.18 µM (active),2.35 µM (active),5.26 µM (active),1.18 µM (active),,8.33 µM (active),3.32 µM (active),2.96 µM (active),18.7 µM (active),0.59 µM (active),0.469 µM (active)
CC[C@H](C)C(=O)O[C@H]1C[C@@H](C)C=C2C=C[C@H](C)[C@H](CC[C@@H]3C[C@@H](O)CC(=O)O3)[C@H]21,,inactive,inactive,14.8 µM (active),,16.6 µM (active),16.6 µM (active),20.9 µM (active),,16.6 µM (active),,,inactive,,,,inactive
O=C(O)C1CCCN(CCC=C(c2ccccc2)c2ccccc2)C1 (centres undefined),,inactive,inactive,inactive,0.0059 µM (active),9.35 µM (active),inactive,,inactive,inactive,,inactive,,inactive,inactive,,
